The whole screen tested about 320,000 compounds, of which about 1,300 (0.41%) were called active. Another 3% or so got no clear call; they are omitted. How the calls were made is not given here. A selection follows. Entries with a potency or affinity are not part of this list.
Experiment: growth inhibition of non-replicating M. tuberculosis (AID 488890);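 further: plate controls were DMSO cells for no effect and high antibiotic wells for full effect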
Details: Mycobacterium tuberculosis non-replicating, at 25 µM, stronger effect = higher value
With Cc1nc(CNS(=O)(=O)c2ccccc2F)cs1 the inhibition was -17.8%. CCN(CCCNC(=O)C1c2ccccc2C(=O)N(CCOC)C1c1ccc(F)cc1)Cc1ccccc1 (configuration not stated) showed an inhibition of 1.48%. Compound CC12CN3CC(C)(CN(C1)C3c1ccc([N+](=O)[O-])o1)C2=O (configuration not stated) has an inhibition of 18.6%. Compound CCC12CN3CC(CC)(CN(C1)C3c1ccc([N+](=O)[O-])o1)C2=O (configuration not stated) has an inhibition of 38.4%. C/C(=N\NC(=O)c1ccc2c(c1)OCO2)c1ccc(C(=O)O)s1 showed an inhibition of -9.87%. In the case of COc1ccc(NC(=O)CN(C)C(=O)c2ccc(-c3ccccc3Cl)o2)cc1, the inhibition is reported as 12.7%. Work on CSc1nc(-c2ccco2)nn1C(=O)c1ccc(C)cc1 yielded an inhibition of 8.76%. Work on CC(C)(C)OC(=O)NCCc1nnc(SCc2ccc(Cl)cc2)o1 yielded an inhibition of 64.8%. Work on CC(C)(C)OC(=O)NCCc1nnc(SCc2ccc(Cl)cc2Cl)o1 yielded an inhibition of 41.4%. CCOC(=O)c1nnc(-c2cccs2)nc1Oc1ccc(Cl)cc1 gave an inhibition of -0.21%. For COc1ccc(OC(=O)c2cn(C)nc2C(F)(F)F)cc1, the inhibition was 12.6%. CCN(C/C=C/c1ccccc1OC)Cc1ccccc1 gave an inhibition of 27.1%. CCCCN(CCCC)Cc1ccc(N)cc1 showed an inhibition of 19.4%. With CCOC(=O)C1CCCN(S(=O)(=O)c2c(C)noc2C)C1 (configuration not stated) the inhibition was -14.5%. With CC(C)CN(C(=O)COC(=O)c1cccn1C)c1c(N)n(Cc2ccccc2)c(=O)[nH]c1=O the inhibition was 16.9%. Work on CC(=O)Oc1ccc(/C=C2/Oc3ccccc3C2=O)cc1 yielded an inhibition of 36%. In the case of CCOC(=O)Oc1ccc(/C=C2\N=C(C)OC2=O)cc1, the inhibition is reported as -12.5%. For COc1ncnc(OC)c1S(=O)(=O)NCc1ccccc1, the inhibition was -2.39%. With CCOc1ccc(CC(=O)N/N=C/c2cccnc2)cc1 the inhibition was -5.71%. In the case of CCOc1ccc(OCc2cccc(C(=O)N/N=C/c3cccnc3)c2)cc1, the inhibition is reported as 59.6%. Cc1[nH]n2cnnc2c(=O)c1Br showed an inhibition of -1.45%. COc1ccc(-c2nc(NC(=O)Cn3cnnn3)sc2C)cc1 showed an inhibition of 13.2%. Work on O=C(Cc1ccccc1[N+](=O)[O-])OCC(=O)c1c[nH]c2ccccc12 yielded an inhibition of 4.48%. For CCOC(=O)c1c(C)[nH]c(C)c1C(=O)COC(=O)c1cccs1, the inhibition was 28.9%. Work on CCOC(=O)c1c(C)[nH]c(C)c1C(=O)COC(=O)/C=C/c1ccccc1[N+](=O)[O-] yielded an inhibition of 46.8%. For Cc1cc(C(=O)OCC(=O)N2CCC(c3ccccc3)=N2)ccc1[N+](=O)[O-], the inhibition was 22.1%. For O=C(OCC(=O)c1c[nH]c2ccccc12)c1cccc([N+](=O)[O-])c1, the inhibition was -14.6%. Work on Cc1cccc(C(=O)OCC(=O)c2c(C)[nH]c3ccccc23)c1O yielded an inhibition of 3.19%. CCc1cc(C(=O)OCC(=O)N2CCC(c3ccccc3)=N2)sc1C showed an inhibition of 65.9%. Work on Cc1[nH]c2ccccc2c1C(=O)COC(=O)c1ccccc1O yielded an inhibition of 31.1%. Compound O=C(NCCCCl)C1CC(=O)N(CCc2ccc(F)cc2)C1 (configuration not stated) has an inhibition of 5.65%. With O=C(O)c1cc(N2C(=O)C3CCCCC3C2=O)ccc1NCc1cccnc1 (configuration not stated) the inhibition was 4.47%. Compound CCN(CC)C(=O)Cn1cc(C(=O)C(=O)NCc2cccnc2)c2ccccc21 has an inhibition of -4.61%. COc1cc(OC)cc(C(C(=O)NC2CCCCC2)N(C(=O)c2ccno2)c2ccccc2)c1 (configuration not stated) gave an inhibition of 8.21%. With Cc1ccc(CN2CC(C(=O)Nc3ncccc3C)CC2=O)cc1 (configuration not stated) the inhibition was -7.14%. With COc1cccc(/C=N/NC(=O)c2nnn(-c3nonc3N)c2-c2cccs2)c1 the inhibition was 7.66%. COc1ccc(C(=O)COC(=O)c2ccc(OC)c(OC)c2)cc1OC showed an inhibition of 3.56%. COc1ccc(C(=O)OCC(=O)Nc2ncc([N+](=O)[O-])s2)cc1OC gave an inhibition of -11.2%. O=C(CSc1nc(=O)n(CCCN2CCOCC2)c2c1CCCC2)Nc1ccccc1Cl gave an inhibition of 11.7%. Work on CC(C)(C)c1ccc(OCCC(=O)NC2=NCCS2)cc1 yielded an inhibition of 66.8%. Work on CCOc1ccc(OCCCC(=O)NC2=NCCS2)cc1 yielded an inhibition of 40.7%. O=c1oc2ccccc2c2c1nnn2CCO showed an inhibition of 97.3%. Work on CCn1c(C)nc2c(=O)oc3ccccc3c21 yielded an inhibition of -3.87%. In the case of CCC(C)n1cnc2c(=O)oc3ccccc3c21 (configuration not stated), the inhibition is reported as -10.2%. CN(C)CCn1nnc2c(=O)oc3ccccc3c21 gave an inhibition of -13.7%. Work on CC(C)Cn1cnc2c(=O)oc3ccccc3c21 yielded an inhibition of -17.9%. Cc1ccc(-n2nnc3c(=O)oc4ccccc4c32)cc1 gave an inhibition of 6.67%. With CSc1n[nH]c(/N=C/c2oc(O)c3ccccc23)n1 the inhibition was -21.1%. With O=C(CNC(=O)c1ccc(Cl)cc1)NC1CCCCC1 the inhibition was -2.3%. Work on CN(CC(=O)Nc1ccc(N2CCOCC2)cc1)C(=O)c1cc(F)c(F)cc1Cl yielded an inhibition of -5.8%. Work on CCc1ccc(C(=O)COC(=O)CNC(=O)Cc2ccccc2)cc1 yielded an inhibition of 47.9%. In the case of Cc1csc(N2CCCC2c2nc3cc(Cl)c(N4CCCCC4)cc3n2CCOCCO)n1 (configuration not stated), the inhibition is reported as 5.44%. CNCc1ccccc1OCc1ccccc1F showed an inhibition of 8.9%. CC(=O)Oc1ccc2nc(-c3ccco3)oc(=O)c2c1 gave an inhibition of 42%. N#Cc1ccc(OCC(=O)Nc2nc(-c3cccnc3)cs2)cc1 gave an inhibition of -5.75%. For O=C(CCCOc1ccccc1)Nc1cccnc1, the inhibition was 44.6%. In the case of N#Cc1ccc(OCC(=O)Nc2ccncc2)cc1, the inhibition is reported as 46.2%. With O=C(COc1ccc([N+](=O)[O-])cc1)Nc1cccnc1 the inhibition was 51.3%. With COc1ccc(/C=N/NC(=O)c2ccc3c(c2)OCO3)c(C(=O)O)c1OC the inhibition was 37.5%. Compound NS(=O)(=O)c1ccc(CCNC(=S)Nc2ccc(F)cc2)cc1 has an inhibition of 30%. With O=C(c1cccc(F)c1)N1CCN(C(=O)C2CC2)CC1 the inhibition was 0.47%. Work on C[C@@H]1CN([C@H](C)CO)C(=O)c2cc(NC(=O)C3CCCCC3)ccc2O[C@@H]1CN(C)Cc1ccc(C(F)(F)F)cc1 yielded an inhibition of 28%. In the case of CC(=O)c1ccc(NC(=O)Cc2cccs2)cc1, the inhibition is reported as 47%. With COC(=O)C1=C(c2ccc(F)cc2OCc2ccccc2)C[C@@H]2CC[C@H]1N2C(=O)NC1CCCCC1 the inhibition was 39.2%. In the case of COc1ccc(/C(C)=N/Nc2nc3ccccc3nc2C)cc1OC, the inhibition is reported as 18.1%. COc1ccc(/C(C)=N/Nc2nc3ccccc3nc2C)cc1 gave an inhibition of -2.93%. Work on N#Cc1ccc(COC(=O)c2cccnc2Cl)cc1 yielded an inhibition of 57%. In the case of Cc1ccc(-c2cc(C(F)(F)F)n3ncc(C(=O)N4CCCc5ccccc54)c3n2)cc1, the inhibition is reported as 9.06%. Work on COC(=O)c1ccc(/C=C/C(=O)OCC(=O)NCc2cccs2)cc1 yielded an inhibition of 13.7%. Compound CN1CCCC(C(=O)c2ccccc2)C1 (configuration not stated) has an inhibition of -7.66%. CN1CC(C(=O)c2ccccc2)C(C(=O)c2ccccc2)C1 (configuration not stated) gave an inhibition of 14.7%. In the case of CN1CC(C(=O)c2ccc(Cl)cc2)C(c2ccc(Cl)cc2Cl)C1 (configuration not stated), the inhibition is reported as 55.7%. For CN1CCCC(C(=O)c2ccc(Cl)cc2)C1 (configuration not stated), the inhibition was 2.9%. With CN1CCC(NC(=O)c2cccs2)CC1 the inhibition was -14.8%. In the case of CC1CN(C(=O)c2cccs2)CC(C)O1 (configuration not stated), the inhibition is reported as -2.97%. In the case of CC(=O)Oc1ccc(S(=O)(=O)c2ccc(OC(C)=O)cc2)cc1, the inhibition is reported as -5.93%. In the case of Cc1ccc(S(=O)(=O)Nc2ccc3c(c2)C(=O)N([C@H](C)CO)C[C@H](C)[C@@H](CN(C)C(=O)Nc2ccc(C(F)(F)F)cc2)O3)cc1, the inhibition is reported as 46.2%. COc1cccc(-c2nn(-c3ccccc3)cc2CN(C)Cc2ccno2)c1 gave an inhibition of 2.32%. With S=c1[nH]nc(Cc2ccc(Cl)cc2)n1-c1ccc2c(c1)OCCO2 the inhibition was -2%. O=C(Nc1ccc(S(=O)(=O)Nc2nccs2)cc1)C1CCCCC1 gave an inhibition of 60.2%. O=C(NC(=S)Nc1ccc(S(=O)(=O)Nc2nccs2)cc1)C1CC1 gave an inhibition of 23.6%. For Cc1ccc(C(=O)NC(=S)NNC(=O)CC#N)cc1, the inhibition was 39.8%. In the case of Cc1ccc(C(=O)NNC(=O)c2ccc(C)cc2)cc1, the inhibition is reported as -1.12%. Cc1cc(C(=O)N2CCN(c3ncccn3)CC2)nn1C showed an inhibition of -1.81%. COc1cccc(/C=C/C(=O)OCCN2C(=O)c3ccccc3C2=O)c1 showed an inhibition of 24.5%. CC1(C)C(=O)OC(c2cccc([N+](=O)[O-])c2)C2(CCCCC2)C1=O (configuration not stated) showed an inhibition of 12.6%. For COc1ccc(C2(CNC(=O)c3ccccc3)CCOCC2)cc1, the inhibition was -1.08%. Compound CC(=O)c1ccc(NC(=O)c2ccccc2-c2ccccc2C(=O)O)cc1 has an inhibition of 78.9%. In the case of COC(=O)c1ccc(NC(=O)c2ccccc2-c2ccccc2C(=O)O)cc1, the inhibition is reported as 65.6%. COC(=O)C[C@H](NC(=O)Cn1cnc2c(SC)nc(N)nc21)C(=O)OC gave an inhibition of -10.4%. Work on CC(=O)c1ccc(NC(=O)CNC2CCCCC2)cc1 yielded an inhibition of -1.52%. Cc1c(N=c2c(=O)c3ccccc3c2=O)c(=O)n(-c2ccccc2)n1C showed an inhibition of -4.23%. Compound CCC/C(O)=C1\C(=O)CC(C)(C)CC1=Nc1ccccc1O has an inhibition of 2.5%. Work on CC1c2[nH]c3ccccc3c2C[C@H]2C(=O)N(CCCN(C)C)CC(=O)N12 (some centres not stated) yielded an inhibition of -5.98%. For Cc1ccc(C(=O)Nc2ccc(NC(=O)c3ccc(C)o3)cc2)o1, the inhibition was 0.92%. In the case of Cc1ccc(C(=O)CCNc2ccccc2)o1, the inhibition is reported as -1.75%. Compound Cc1ccc(NC(=O)COC(=O)c2cc(=O)c3ccccc3o2)c(Br)c1 has an inhibition of 6.59%. In the case of Cc1cc(/C=C2\SC(=S)NC2=O)c(C)n1C1CC1, the inhibition is reported as 43.8%. With CCN1C(=O)C(=Cc2cc(C)n(C3CC3)c2C)C(=O)N(CC)C1=S the inhibition was 69.5%. CCCS(=O)(=O)C/C(N)=N/OC(=O)c1ccc(Cl)cc1 showed an inhibition of 3.52%. COc1ccc(NC(=O)CN(C)CC(=O)Nc2ccccc2SC)cc1 showed an inhibition of -4.75%. With O=C(NNc1nc2c(F)cc(F)cc2s1)c1ccccc1 the inhibition was -1.93%. Compound Cc1csc(NC(=O)c2cnccn2)n1 has an inhibition of 16.7%. Compound Cc1ccc(C)c(-c2csc(NC(=O)c3c(C)noc3C)n2)c1 has an inhibition of -15%. O=C(Nc1nc2c(F)cc(F)cc2s1)c1ccco1 gave an inhibition of 36.2%. O=C(Nc1nc(-c2cc(F)ccc2F)cs1)C1=COCCO1 showed an inhibition of 22.8%. CCOCC(=O)Nc1nc2ccc(OCC)cc2s1 showed an inhibition of 80%. Cc1onc(-c2ccccc2)c1C(=O)Nc1nc(-c2cc(F)ccc2F)cs1 showed an inhibition of -10.6%. With COCC(=O)Nc1nc2ccc(C)cc2s1 the inhibition was 49%. In the case of CC(C)Cc1ccc(CN2CCCC(NC(=O)CCN3CCOCC3)C2)cc1 (configuration not stated), the inhibition is reported as 34.5%. With CCS(=O)(=O)N1CCC(C(=O)Oc2ccc(C(=O)OC)cc2)CC1 the inhibition was 4.94%. O=C(Nc1nc2ccc(F)cc2s1)Oc1ccccc1 gave an inhibition of 6.26%. Cc1ccc2nc(NC(=O)COC(=O)c3ccccn3)sc2c1 showed an inhibition of 76.5%. Cc1ccc2nc(NC(=O)c3ccccc3F)sc2c1 showed an inhibition of 2.6%. O=C(Nc1nc2ccc(F)cc2s1)c1cccs1 showed an inhibition of 33.5%. For Cc1cnc(NC(=O)c2ccncc2)s1, the inhibition was -17.1%. With CSc1ncccc1C(=O)Nc1ncc(C)s1 the inhibition was 13.3%.

Reference: PubChem BioAssay AID488890 (Southern Research Specialized Biocontainment Screening …, 2010)
